Sampled rows, rich in hits. Any-hit rate of the full collection: about 2.1%.
CCHF vOTU inh: blocks the CCHF virus ovarian tumor domain protease; CCHFV vOTU protease, Pep-AMC fluorescence; inhibition, % at 11.5 µM; 370,000 tested, 0.55% active; AID 651958; in the data active means inhibition above about 30%; further: 0% = vehicle wells with enzyme and 100% = no enzyme wells
Sa RN4220 lethal: S. aureus RN4220 growth inhibition | OD600, 16 h | inhibition, % (concentration not given with the values) | 330,000 tested, 0.33% active | AID 1259311; in the data active means inhibition above about 85%;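 further: plate controls were untreated cells for no effect and reference antibiotic for full effect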
PrPC TRFRET: reduces human prion protein on the cell surface; P04156; cell surface PrPC, TR-FRET read-out; inhibition, % at 13.8 µM; 370,000 tested, 0.43% active; AID 720596; in the data active means inhibition above about 24%; further: 0% = median of the test wells and 100% = reference compound wells
PfHsp40 rescue: compounds rescuing yeast from Plasmodium falciparum HSP40 toxicity. S. cerevisiae expressing PfHsp40, growth rescue, ATP luminescence. growth rescue, % at 12.5 µM. 340,000 tested, 0.68% active. AID 504582; in the data active means growth rescue above about 28%, passing the limit was not always enough;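 further: yeast W303a lacking pdr1 and pdr3 grown in galactose medium; growth measured after three days at 30 °C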
PrP 5UTR inh: inhibition of PrP 5' UTR reporter expression | cell-based PrP 5' UTR mRNA reporter, plate reader | inhibition, % (concentration not given with the values) | 340,000 tested, 0.35% active | AID 488862; in the data active means inhibition above about 52%; further: 0 = median of the neutral control wells
ugtP null kill: compounds lethal to S. aureus RN4220 ugtP deletion mutant; AID 1259309; growth inhibition, % (concentration not given with the values); OD600 growth, 16 h; 330,000 tested, 0.54% active; in the data active means growth inhibition above about 68%;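 further: plate controls were untreated wells for no effect and antibiotic for full effect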
PrPC confirm: confirmation of inhibitors of cell surface human prion protein | shares compounds with PrPC TRFRET | cell surface PrPC level, TR-FRET | inhibition, % at 13.8 µM | 1,500 tested, 65% active | AID 743200; in the data active means inhibition above about 25%
LD9 tox: kills or reduces viability of LD9 cells in PrPc counter-screen; shares compounds with PrPC TRFRET; LD9 cells cytotoxicity, luminescence viability; inhibition, % at 13.8 µM; 1,500 tested, 29% active; AID 743201; in the data active means inhibition above about 9.5%
The depositor's hits bear a star; / = no result shown; ! = not active in a repeat.

SMILES	CCHF vOTU inh	Sa RN4220 lethal	PrPC TRFRET	PfHsp40 rescue	PrP 5UTR inh	ugtP null kill	PrPC confirm	LD9 tox
Cc1csc(NC(=O)CSc2nc(C(C)C)nc3c2c(=O)n(C)c(=O)n3C)n1	25	1	27*	0	-8	4	20	8
COC(=O)c1ccc(C(NC(=O)OCc2ccccc2)C(F)=CC(C)C(=O)NCc2ccc(-c3ccccc3)cc2)cc1 (stereo not drawn)	/	-8	/	/	/	-8	/	/
CCc1cc2cccc(C)c2nc1SCC(=O)N1CCN(C(=O)c2ccco2)CC1	1	1	25*	3	-5	-9	59*	3
CCC(C)Sc1cccc(-c2nc3ccc(C)cn3c2NCc2ccccc2)c1 (stereo not drawn)	-3	/	15	7	-14	/	/	/
Cc1ccc2nc3c(c(Nc4cccc(O)c4)c2c1)CCC3	8	1	25*	-2	-18	-3	16	16*
CN1/C(=C\C=C(/C#N)C(=O)Nc2ccc(Cl)cc2)C(C)(C)c2ccccc21	-5	/	5	-2	-18	/	/	/
CCCCOC(=S)NC(=O)c1sc2ccccc2c1Cl	15	/	43*	3	-11	/	18	-8
CC(C)CC(NC(=O)OC(C)(C)C)C(=O)NC(CO)C(O)C1CC1C(=O)NC1CCCCC1 (stereo not drawn)	/	6	/	/	/	-3	/	/
COc1cnc(-c2ccccn2)nc1N(C)c1ccccc1	8	/	34*	183*	-3	/	27*	23*
O=C(Nc1ccccc1)c1cc(C2CCCCN2S(=O)(=O)c2ccccc2)on1 (stereo not drawn)	18	/	29*	/	/	/	15	1
Cc1ccccc1-c1nnc2n1N=C(c1ccc(O)c(O)c1)CS2	3	/	-8	/	/	/	/	/
CC1CCC(C(C)C)C(OC(=O)CSc2nccc(=O)[nH]2)C1 (stereo not drawn)	-4	12	-5	1	-19	-13	/	/
Nc1c(C(=O)Nc2ccc3c(c2)OCCO3)nnn1Cc1cccc(Br)c1	0	4	29*	1	-70	3	21	-4
CCC(C)C(NC(=O)OCc1ccccc1)c1nnc(C(NC(=O)OCc2ccccc2)C(C)CC)o1 (stereo not drawn)	/	3	/	/	/	4	/	/
CN(C(=O)COc1ccccc1C(=O)NCCOc1ccccc1)c1ccccc1	-1	3	80*	0	-28	0	83*	95*
CC(=NNC(=O)Cn1nc(C)c([N+](=O)[O-])c1C)c1ccc(Cl)s1	/	2	/	/	/	-4	/	/
O=C1Nc2ccccc2CCc2ccccc21	-7	2	-1	0	-7	-1	/	/
O=c1cc(-c2cccc(F)c2)[nH]c2ccccc12	-3	9	13	1	19	7	/	/
O=C(Nc1ccc(Br)c2ccccc12)c1ccc2ccccc2c1O	-1	/	35*	-2	-32	/	64*	21*
Nc1nc2ccc(Cl)cc2cc1C(=O)NCc1ccccc1Br	-15	/	49*	/	/	/	81*	-2
O=C(NCc1ccccn1)c1coc(=O)c(Br)c1	-26	5	27*	-1	-12	4	-2	0
NC(N)=N/N=C/c1cn(-c2ccccc2)nc1-c1cccs1	19	/	27*	1	-8	/	3	60*
CCCCCCSc1ccc(-c2nc3ccc(Cl)cn3c2NCCCC)cc1OC	2	4	33*!	-1	-11	3	9	0
COc1ccccc1C=NNc1cc(C)nc(-n2nc(C)cc2C)n1	/	10	/	/	/	-6	/	/
COc1ccc(N2C(=O)N3C(c4cccc(C)c4)C4C(=O)N(Cc5ccccc5)C(=O)C4[C@]3(Cc3ccccc3)C2=O)cc1 (stereo partly drawn)	/	6	/	/	/	4	/	/
SMILES	CCHF vOTU inh	Sa RN4220 lethal	PrPC TRFRET	PfHsp40 rescue	PrP 5UTR inh	ugtP null kill	PrPC confirm	LD9 tox
CCOC(=O)c1ccc(-n2[nH]c(-c3ccccc3)cc2=O)cc1	10	53	3	0	-23	7	/	/
CCOc1cc2[nH]c(=S)n(C(C)C)c(=O)c2cc1OCC	5	0	33*	1	-24	24	36*	-1
COc1ccc2c(c1)c(/C=N/Nc1nc3ccccc3[nH]1)c(C)n2C	9	/	25*	3	-50	/	6	27*
CC(=NNC(=O)COc1ccccc1[N+](=O)[O-])c1cccs1	/	-7	/	/	/	4	/	/
CC1(C)Cc2c(sc(NC(=O)c3ccc(C(=O)c4ccccc4)cc3)c2C(N)=O)C(C)(C)N1	7	16	36*	1	-5	4	-15	19*
Cc1ccccc1Cn1cc(NC(=O)c2cc(-c3ccco3)on2)cn1	-5	2	30*	0	-19	7	16	5
Cn1c(=O)cc(Nc2ccccc2)[nH]c1=O	-11	5	-3	0	-21	5	/	/
CCc1ccc([C@H]2[C@@H]3C(=O)C[C@@H]4C(=O)N(CC)C(=O)[C@@H]4[C@@H]3CN2S(=O)(=O)c2ccc(C)cc2)cc1	1	/	-8	/	/	/	/	/
Cc1nc(SCc2nc3ccc(Br)cc3[nH]2)c2oc3ccccc3c2n1	-2	-4	-6	7	-28	25	/	/
O=C(NC(Cc1ccc(Br)cc1)C(=O)O)OCC1c2ccccc2-c2ccccc21 (stereo not drawn)	/	21	/	/	/	-8	/	/
O=C(OCc1ccccc1)N1CCC2CC1c1cc(Cl)ccc12 (stereo not drawn)	-8	/	1	0	7	/	/	/
N#CC(=C=[N-])C1=C(C#N)C(c2ccccc2F)C([n+]2ccccc2)C(O)(C2CC2)N1 (stereo not drawn)	-11	6	63*	0	1	1	22	0
Cn1c(=O)cc(OCCCC(=O)Nc2cc(C(F)(F)F)ccn2)c2ccccc21	/	/	29*	/	/	/	42*	11*
COc1cc(C2c3cc4c(cc3C(O)C3COC(=O)C23)OCO4)cc(OC)c1O[Si](C)(C)C(C)(C)C (stereo not drawn)	/	-1	/	/	/	11	/	/
Cc1cc2cc(CNC(=O)c3ccc(S(=O)(=O)N4CCCC4)cc3)ccc2n1C	3	-11	37*	14	-11	-10	68*	3
COc1ccc(C2CC(c3ccncc3)=NN2c2ccc(S(N)(=O)=O)cc2)cc1 (stereo not drawn)	-191	-4	-22	1	-101	8	/	/
COC(=O)C1=C(C)N(c2ccc(Cl)cc2)/C(=C/c2ccc(O)cc2)C1=O	4	48	8	0	-19	-3	/	/
Cn1c(=O)c(Sc2ccccc2)c(O)c2ccccc21	-7	-1	2	1	-21	3	/	/
O=C(Nc1oc2ccccc2c(=O)c1-c1ccc2c(c1)OCO2)c1ccco1	26	/	33*	/	/	/	28*	3
Cc1ccc2[nH]c3c(c2c1)CCC3=O	-48	11	11	1	8	1	/	/
CC(C)C[C@@H](CN1CCC[C@H]1CN1C(=O)C(=O)NC[C@@H]1Cc1ccccc1)N1C[C@H](Cc2ccc(O)cc2)N(CC2CCCCCC2)C(=O)C1=O	26	/	26*	/	/	/	24	1
O=C(CSc1nc2[nH]c(=O)cc(O)c2s1)Nc1cc(Cl)cc(Cl)c1	13	9	-6	9	-13	-8	/	/

Screening results: PubChem, several laboratories
